Assay [1] concerns Plasmodium falciparum Sir2 (PF13_0152, Sir2A). As to the kind of experiment: Plasmodium falciparum Sir2A binding compounds – biochemical, small-molecule microarray, 635 nm fluorescence, primary screen (AID 1098).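 Note: score merges spot fluorescence intensity with its signal-to-noise ratio.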 The conditions noted are these: fluorescence 635 nm, higher = more signal.
Assay [2] is described as follows: probe aDKK1 binding to arrayed compounds – biochemical, biotinylated probe, 635/667 nm fluorescence, primary screen (AID 1099).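 Note: score merges 667nm spot fluorescence with signal to noise across triplicate slides; reference of the scale not given here.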 The following applies: small-molecule microarray, higher = more signal.
A short description of assay [3]: probe aCHRDL2 binding to arrayed compounds – biochemical, biotinylated probe, 635/667 nm fluorescence, primary screen (AID 1100). The conditions noted are these: small-molecule microarray, higher = more signal.
Assay [4] can be described thus: change in splice reporter luminescence, either direction, cell-based, HEK293, spliceosome inhibition project, primary screen (AID 1101).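 Note: HEK293 cells carrying a splicing-competent luciferase reporter gene; test concentration not given here.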 The conditions noted are these: HEK293 splicing luciferase reporter, 24 h, higher = more signal, called active from +8 up or from −8 down.
The target of assay [5] is Fibroblast growth factor 10 (Homo sapiens) (UniProt O15520). The assay can be described thus: compounds binding fibroblast growth factor 10 – biochemical, small-molecule microarray, 635 nm fluorescence, primary screen (AID 1102). The conditions noted are these: FGF10 binding, fluorescence 635 nm, higher = more signal.
Sequence of Fibroblast growth factor 10 (Homo sapiens) (O15520 whole entry, looked up): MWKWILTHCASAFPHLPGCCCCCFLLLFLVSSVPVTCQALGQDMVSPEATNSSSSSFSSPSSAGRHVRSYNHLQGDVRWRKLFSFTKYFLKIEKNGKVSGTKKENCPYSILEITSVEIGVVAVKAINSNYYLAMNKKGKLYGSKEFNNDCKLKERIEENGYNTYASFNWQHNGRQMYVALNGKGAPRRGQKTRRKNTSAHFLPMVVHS
Assay [6] concerns glycogen synthase kinase-3 (GSK3A per assay name; protocol says GSK3B). The assay can be described thus: compounds binding glycogen synthase kinase-3 – biochemical, small-molecule microarray, 635 nm fluorescence, GSK3A, primary screen (AID 1103). Note: the record names both GSK3A and GSK3B. The conditions noted are these: fluorescence 635 nm, higher = more signal.
For assay [7], the target named is Epidermal growth factor receptor (Homo sapiens) (UniProt P00533). The assay can be described thus: compounds binding epidermal growth factor receptor – biochemical, small-molecule microarray, 635 nm fluorescence, primary screen (AID 1104).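 Note: score merges 667 nm emission intensity with spot signal to noise over triplicate slides.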 The conditions noted are these: EGFR binding, higher = more signal.
Sequence of Epidermal growth factor receptor (Homo sapiens) (P00533 whole entry, looked up): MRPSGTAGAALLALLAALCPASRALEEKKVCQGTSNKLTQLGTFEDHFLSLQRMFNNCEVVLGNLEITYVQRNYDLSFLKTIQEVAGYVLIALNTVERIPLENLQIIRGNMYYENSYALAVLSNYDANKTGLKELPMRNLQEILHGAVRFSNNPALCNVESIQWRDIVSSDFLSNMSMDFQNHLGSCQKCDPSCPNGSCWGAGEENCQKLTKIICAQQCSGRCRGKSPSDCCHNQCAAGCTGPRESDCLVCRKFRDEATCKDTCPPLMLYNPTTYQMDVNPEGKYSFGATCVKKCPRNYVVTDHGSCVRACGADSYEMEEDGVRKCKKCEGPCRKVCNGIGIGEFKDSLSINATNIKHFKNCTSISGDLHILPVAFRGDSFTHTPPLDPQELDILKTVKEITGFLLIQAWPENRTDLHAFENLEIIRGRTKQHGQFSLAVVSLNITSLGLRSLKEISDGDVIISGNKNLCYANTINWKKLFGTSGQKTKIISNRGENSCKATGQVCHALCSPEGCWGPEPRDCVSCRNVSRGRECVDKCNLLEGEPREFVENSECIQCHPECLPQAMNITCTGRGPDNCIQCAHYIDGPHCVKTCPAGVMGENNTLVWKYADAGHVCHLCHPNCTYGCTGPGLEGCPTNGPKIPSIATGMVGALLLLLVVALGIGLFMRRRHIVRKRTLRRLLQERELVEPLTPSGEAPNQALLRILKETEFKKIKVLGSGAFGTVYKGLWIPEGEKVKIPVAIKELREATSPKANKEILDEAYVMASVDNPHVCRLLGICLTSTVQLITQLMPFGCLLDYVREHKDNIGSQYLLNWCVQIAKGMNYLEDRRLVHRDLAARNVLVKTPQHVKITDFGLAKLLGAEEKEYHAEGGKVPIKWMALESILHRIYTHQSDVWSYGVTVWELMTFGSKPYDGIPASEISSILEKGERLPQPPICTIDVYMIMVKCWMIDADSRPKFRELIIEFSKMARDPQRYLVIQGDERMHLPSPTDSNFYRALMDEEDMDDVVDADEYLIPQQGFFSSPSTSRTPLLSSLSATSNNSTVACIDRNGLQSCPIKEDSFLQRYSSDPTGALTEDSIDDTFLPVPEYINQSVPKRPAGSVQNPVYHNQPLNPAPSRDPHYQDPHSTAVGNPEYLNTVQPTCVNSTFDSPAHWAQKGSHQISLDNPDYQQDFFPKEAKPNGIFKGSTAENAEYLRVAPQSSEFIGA
Assay [8] has as its target Follistatin-related protein 3 (Homo sapiens) (UniProt O95633). As to the kind of experiment: compounds binding follistatin-related protein 3 – biochemical, small-molecule microarray, 635 nm fluorescence, primary screen (AID 1105).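 Note: score merges emission near 667 nm and signal to noise per printed spot across three slides.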 The following applies: FSTL3 binding, higher = more signal.
The target in assay [9] is Dickkopf-related protein 1 (Homo sapiens) (UniProt O94907). The assay can be described thus: small molecules binding DKK1 protein – biochemical, small-molecule microarray, 635 nm fluorescence scan, primary screen (AID 1106).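 Note: score merges emission near 667 nm with signal to noise over three replicate slides.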 The conditions noted are these: higher = more signal.
Sequence of Dickkopf-related protein 1 (Homo sapiens) (O94907 whole entry, looked up): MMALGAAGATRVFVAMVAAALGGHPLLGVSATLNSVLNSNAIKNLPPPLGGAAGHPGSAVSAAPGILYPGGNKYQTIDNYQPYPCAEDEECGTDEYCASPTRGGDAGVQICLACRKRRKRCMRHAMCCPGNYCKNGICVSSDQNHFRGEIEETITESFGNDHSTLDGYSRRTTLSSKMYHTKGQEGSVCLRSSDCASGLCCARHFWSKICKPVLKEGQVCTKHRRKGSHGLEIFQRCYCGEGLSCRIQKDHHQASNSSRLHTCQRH
Assay [10] deals with Inhibin beta A chain (activin A). The assay can be described thus: small molecules binding activin A – biochemical, small-molecule microarray, 635 nm fluorescence scan, primary screen (AID 1107).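 Note: mouse activin A protein probed at 4.33 µg/mL on printed slides; score merges bound-protein fluorescence near 667 nm with spot signal-to-noise.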 The following applies: INHBA, higher = more signal.

Calls of active or inactive are those of the source.

Sequence of Follistatin-related protein 3 (Homo sapiens) (O95633 whole entry, looked up): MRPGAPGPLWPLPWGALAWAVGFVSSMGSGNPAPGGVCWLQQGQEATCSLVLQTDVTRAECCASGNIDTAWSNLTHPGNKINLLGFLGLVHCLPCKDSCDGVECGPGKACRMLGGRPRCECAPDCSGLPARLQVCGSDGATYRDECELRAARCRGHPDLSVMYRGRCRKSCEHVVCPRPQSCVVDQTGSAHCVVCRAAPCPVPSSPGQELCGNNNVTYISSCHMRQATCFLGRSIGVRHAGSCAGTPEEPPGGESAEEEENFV

Turning to `CCO[C@H](c1cc(OC)cc([N+](=O)[O-])c1OC)[C@H](C)C=CCC(=O)OC`, the composite z-score in [1] was 0.54; in assay [2], -0.295; in assay [3], -0.776; in assay [5], 0.0681; in assay [6], 0.117; in [7], 0.147. Further, the values for the composite z-score in [8], in [9] and in assay [10] were 0.385, 0.505 and 0.0666, respectively. Also, in assay [4], the z-score is 0.402 (inactive).
With `O=C1C[C@@H](O)[C@@H](O)[C@@H]2[C@@H]3C(=O)N(Cc4ccc5c(c4)OCO5)C(=O)[C@@H]3CC[C@H]12`, the composite z-score in assay [1] was 0.063; in [2] it was -0.312; in [3] it was -0.406; in assay [5], 0.309; in assay [6], 0.7; in assay [7], 0.368. For the same compound, the composite z-score worked out at 0.703 in assay [8], 0.593 in assay [9] and 0.128 in assay [10]. Besides, the z-score in assay [4] was 1.03 (inactive).
Take `CC(CCN1CCCCc2nc(C)c(C)cc21)=NOC[C@@H](O)COCc1ccco1`: the composite z-score in assay [1] is 1.19; in assay [2], -0.286; in assay [3], -1.58; in assay [5] it was 1.26; in assay [6] it was 1.34; in assay [7] it was 1.74. The composite z-score in assay [8] stood at 1.52; in assay [9] it was 2; in assay [10], 1.79. Moreover, in [4], the z-score was 0.44 (inactive).
Take `CC(C)CON=C1C[C@@H](O)[C@@H](O)[C@@H]2[C@@H]3C(=O)N(C(C)(C)C)C(=O)[C@@H]3CC[C@H]12`: the composite z-score is 0.801 in assay [1]; 0.454 in [2]; 0.562 in assay [3]; -0.294 in [5]; -0.516 in assay [6]; -0.205 in assay [7]. The composite z-score in assay [8] was -0.743; in assay [9], -0.82; in assay [10] it was -0.576. Also, in assay [4], the z-score is 0.886 (inactive).
Turning to `CC(=O)OC[C@H]1O[C@H](CCON=C2[C@H]3CCn4c(=O)n(-c5ccccc5)c(=O)n4[C@H]3[C@H](O)[C@@H]3O[C@H]23)C=C[C@@H]1OC(C)=O`, the composite z-score was 0.0057 in assay [1]; -0.149 in assay [2]; -0.442 in assay [3]; 0.527 in assay [5]; 0.494 in assay [6]; 0.432 in assay [7]. Also, the composite z-score in [8] is 0.446; in assay [9], 0.404; in assay [10], -0.636. Besides, in [4], the z-score is 0.838 (inactive).
For `CCN1C(=O)[C@H]2[C@H]3[C@H](O)[C@H](O)CC(=NOC[C@H]4O[C@H](c5ccccc5)C=C[C@@H]4Oc4ccc(OC)cc4)[C@@H]3CC[C@H]2C1=O`, the composite z-score is 0.605 in [1]; 0.0709 in assay [2]; -0.187 in assay [3]; 0.809 in assay [5]; 0.62 in [6]; 0.452 in [7]. In addition, the composite z-score in assay [8] was 0.616; in assay [9], 0.85; in [10] it was -0.0495. Further, the z-score in assay [4] is 0.387 (inactive).
`CCOC(=O)[C@H](Cc1ccccc1)NC(=O)CCC1CC(OC(=O)NCCc2ccc(F)cc2)CC2(CCCC(COC(=O)NCCOC)O2)O1` (stereo not given in full): the composite z-score was 0.637 in assay [1]; 0.765 in [2]; -0.504 in assay [3]; 0.984 in [5]; 0.614 in assay [6]; 0.856 in assay [7]. The figures for the composite z-score in assay [8], in [9] and in assay [10] were 0.969, 1.13 and 0.163, respectively. Besides, the z-score in assay [4] is 0.371 (inactive).
As for `CC(=O)OC[C@H]1OC(ON=CC[C@@H]2C=C[C@H](OC(C)=O)[C@@H](COC(C)=O)O2)[C@H](OC(C)=O)[C@@H](OC(C)=O)[C@@H]1OC(C)=O` (stereo not given in full), the composite z-score was 0.119 in assay [1]; -0.0393 in assay [2]; 0.265 in [3]; 0.384 in assay [5]; 0.0032 in [6]; 0.261 in assay [7]. Further, the values for the composite z-score in assay [8], in assay [9] and in assay [10] were -0.368, -0.416 and -2.75, respectively. The z-score in [4] is 0.632 (inactive).
On to `COc1cccc([C@@H]2Oc3ccc(OC)cc3C(=O)[C@H]2O)c1`, for which the composite z-score is -0.117 in [1]; -0.172 in [2]; -0.705 in assay [3]; 0.606 in assay [5]; 0.184 in assay [6]; 0.469 in assay [7]. For the same compound, the composite z-score in [8] worked out at 0.525; in assay [9], 0.527; in assay [10] it was 0.0204. Besides, the z-score in [4] is -2.47 (inactive).
Regarding `CO[C@@H]1COC(=O)CC=C[C@@H](C)[C@@H]2C=C[C@H](O)[C@@H](COC(=O)CC=C[C@H]1C)O2`, the composite z-score was 0.643 in assay [1]; -0.438 in assay [2]; -1.25 in assay [3]; 0.602 in assay [5]; 1.02 in assay [6]; 1.2 in assay [7]. Moreover, the composite z-score in assay [8] worked out at 1.52; in assay [9], 1.66; in [10] it was 1.73. In addition, the z-score in assay [4] was -0.383 (inactive).
On to `COc1ccc(C#C[C@@H]2C=C[C@H](OC(C)=O)[C@@H](COC(C)=O)O2)cc1`, for which the composite z-score was 0.647 in assay [1]; -0.174 in assay [2]; -0.289 in assay [3]; 0.465 in assay [5]; 0.185 in assay [6]; 0.586 in [7]. The composite z-score in [8] was determined as 0.842; in [9], 0.476; in [10], 1.18. Moreover, the z-score in assay [4] was -0.613 (inactive).
As for `CO[C@H]1COC(=O)CC=C[C@H](C)[C@@H](OC)COC(=O)[C@@H](C)NC(=O)CC=C[C@@H]1C`, the composite z-score in assay [1] is 1.23; in assay [2], -0.377; in assay [3], -1.17; in assay [5], 0.447; in [6] it was 0.597; in assay [7] it was 1.27. The values for the composite z-score in [8], in assay [9] and in assay [10] were 1.44, 1.49 and 1.52, respectively. Besides, in assay [4], the z-score was -0.653 (inactive).
For `CCc1cc2c(nc1CC)CCN(CCC(C)=NOC[C@H]1O[C@H](c3ccccc3)C=C[C@@H]1Oc1ccc(OC)cc1)C2`, the composite z-score is 0.507 in assay [1]; 0.46 in [2]; 0.0691 in [3]; -0.344 in assay [5]; -0.26 in assay [6]; -0.0924 in [7]. Besides, the composite z-score in assay [8] was -0.0668; in assay [9], -0.159; in [10] it was 0.813. Moreover, the z-score in [4] was -1.47 (inactive).
For the compound `CC(C)CON=C1C[C@@H](O)[C@@H](O)[C@@H]2[C@@H]3C(=O)N(C[C@@H]4CCCO4)C(=O)[C@@H]3CC[C@@H]12`, the composite z-score in [1] was 0.0599; in assay [2] it was 0.52; in assay [3], 0.0562; in [5], -0.231; in assay [6] it was -0.622; in assay [7], -0.151. Further, the composite z-score was -0.336 in assay [8], -0.554 in assay [9] and -0.148 in assay [10]. Also, the z-score in assay [4] is 0.926 (inactive).
On to `CCc1cc2c(nc1CC)CCN(CCC(C)=NO[C@H](C)c1cn([C@H](CO)Cc3ccccc3)nn1)C2`, for which the composite z-score in assay [1] was 0.536; in [2], -0.144; in assay [3] it was -0.0059; in [5] it was 0.0168; in assay [6], 0.0291; in assay [7], 0.1. Further, the composite z-score was determined as 0.11 in [8], 0.274 in assay [9] and 1.3 in assay [10]. The z-score in assay [4] is -0.0554 (inactive).
Turning to `CCOC(=O)[C@H](CC(C)C)NC(=O)CCC1CC(OC(=O)NCc2ccc3c(c2)OCO3)CC2(CCCC(COC(=O)NCCCN3CCCC3=O)O2)O1` (stereo not given in full), the composite z-score in [1] is 0.929; in assay [2], -0.0602; in assay [3], -0.568; in assay [5], 0.783; in assay [6], 0.805; in assay [7], 0.414. Moreover, the composite z-score was 0.734 in [8], 0.509 in assay [9] and -0.0813 in assay [10]. Moreover, the z-score in assay [4] is -0.719 (inactive).

Source of the values: PubChem BioAssay.
